Consider 66 molecules from PubChem BioAssay AID588342 (National Center for Advancing Translational Sciences (NCATS), 2011).

Each structure is given as a SMILES string. Out of some 360,000 compounds screened, about 25,000 (6.9%) were called active. Entries that show only a call come without a potency. Another 9% or so got no clear call; they are omitted. Calls follow the shape of the dose curve; as a rule, active = well fitted inhibition curve with a large enough effect; inconclusive = small, poorly fitted or top-dose-only effect; inactive = flat fitted curve, though single readings scatter. The sample as a whole holds a higher share of actives than the screen did.
Potency is read from the fitted curve at half-maximal effect.

Sequence of Luciferin 4-monooxygenase (Photinus pyralis) (P08659 whole entry, looked up): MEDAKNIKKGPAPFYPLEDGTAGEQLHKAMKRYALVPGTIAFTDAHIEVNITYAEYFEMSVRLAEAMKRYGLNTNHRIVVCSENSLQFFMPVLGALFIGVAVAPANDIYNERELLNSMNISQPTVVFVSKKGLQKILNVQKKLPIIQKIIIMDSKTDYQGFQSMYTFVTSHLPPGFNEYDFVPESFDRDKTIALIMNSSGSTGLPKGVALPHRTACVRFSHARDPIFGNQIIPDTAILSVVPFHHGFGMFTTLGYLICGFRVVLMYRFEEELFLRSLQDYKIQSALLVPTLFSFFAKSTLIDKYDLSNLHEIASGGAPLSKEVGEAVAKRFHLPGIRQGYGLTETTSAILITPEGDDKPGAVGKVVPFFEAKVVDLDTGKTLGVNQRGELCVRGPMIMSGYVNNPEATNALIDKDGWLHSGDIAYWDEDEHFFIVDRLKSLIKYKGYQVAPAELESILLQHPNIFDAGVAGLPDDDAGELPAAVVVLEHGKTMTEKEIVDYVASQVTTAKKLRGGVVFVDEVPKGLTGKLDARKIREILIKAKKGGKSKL

In the experiment the target is Luciferin 4-monooxygenase (Photinus pyralis) (UniProt P08659). Put plainly: qHTS profiling assay for firefly luciferase inhibitor/activator using purifed enzyme and Km concentrations of substrates (counterscreen for miR-21 project). Also: nearly all actives have a fitted effect of over 55% in size. Conditions: purified FLuc, luminescence inhibition; series mostly up to 57.5 µM. The gist of the method:
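Biochemical qHTS of compounds, final roughly 60 µM downward over six points, against 10 nM purified firefly luciferase using Km concentrations of substrates (10 uM D-luciferin, 10 uM ATP) in Tris acetate pH 7.5 buffer; luminescence output.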
(qHTS replaces the single test concentration by a dilution series.)
Turning to `COc1ccc(/C=N/NC(=O)C2CC2)c(OC)c1OC`, the Potency result is “inactive”. Then `COC(=O)C1=CO[C@@H](O[C@@H]2O[C@H](CO)[C@@H](O)[C@H](O)[C@H]2O)C2C1C[C@H](O)[C@@H]2C` (stereo partly specified), with “inactive”; and `CCc1ccccc1NC(=O)Cc1cn(C)c2ccccc12`, with “inactive”. Then `CCOc1ccc(-c2cc(C)n3nc(C(=O)Nc4ccc(C)c(C)c4)cc3n2)cc1`, with “inactive”; and `Cc1cc2ccccc2n1CCNC(=O)c1ccc(F)cc1`, with “inactive”; and `COc1cc(OC)c(NC(=O)N2CC3CCCN3c3ccccc32)cc1Cl` (stereo unspecified), with “inactive”. `Cc1ccc(Cn2c(CNC(=O)Cc3cccc(C)c3)nc3cccnc32)cc1`: the Potency entry is “inactive”. For the molecule `CC(C)c1ccc(NC(=O)NC2CCCCC2)cc1`, the Potency is 6.75 µM (active). Then `CCCCCn1c(=O)[nH]c2cc(C(=O)Nc3cc(C)cc(C)c3)ccc2c1=O`, with “inactive”. Then `COc1cc(OC)c(C(=O)OC(C)C(=O)Nc2cc(C(F)(F)F)ccc2Cl)cc1OC` (stereo unspecified), with “inactive”; and `C/C(=N\OCC(=O)O)c1ccc(Cl)cc1`, with “inactive”; and `O=C(c1cnn2ccccc12)N1CCc2ccccc21`, with 6.75 µM (active).

In the case of `Brc1ccc(C2CC(c3ccccc3)=Nc3ccccc3N2)cc1` (stereo unspecified), the Potency was 26.9 µM (active).

Regarding `O=C(NCCCc1ccccc1)c1ccc2c(c1)sc1nc(-c3ccc(F)cc3)cn12`, the Potency result is “inactive”. As to `Cc1cc(N(C)C)cc(C)[n+]1[O-]`, the Potency entry is “inactive”. Take `CCOC(=O)c1sc(/N=C/C2=C(O)CC(C)(C)CC2=O)c(C(=O)OCC)c1C`: the Potency was 19 µM (active). Then `Cn1nnnc1SCCCNCc1cccc(OCc2ccc(Cl)cc2)c1`, with “inactive”. Consider `CC(=O)Nc1cccc(NC(=O)CSc2cn(CC(=O)N3CCCC3)c3ccccc23)c1`, for which the Potency result was “inactive”.

Regarding `COC(=O)C1(C)NC(c2ccc(F)cc2)C2C(=O)N(c3ccccc3)C(=O)C21` (stereo unspecified), the Potency result is “inactive”. Regarding `Nc1ccccc1Sc1cc(Cl)nnc1Cl`, the Potency entry was “inactive”. In the case of `O=C(Nc1ccccc1C(=O)O)c1ccc(N2C(=O)C3CC=CCC3C2=O)cc1` (stereo unspecified), the Potency is 4.78 µM (active). Take `CCOC(=O)c1sc(/N=C/Nc2nc(C)c(C(=O)OCC)s2)nc1C`: the Potency result is “inactive”. As to `CCOC(=O)c1nnn(CC(=O)NC(=O)Nc2ccccc2F)c1C(=O)OCC`, the Potency entry was “inactive”.

`O=C(O)Cc1ccc(NCc2ccccc2Cl)cc1`: the Potency is 7.57 µM (active). Then `CCOC(=O)c1cc(NC(=O)c2ccc(F)cc2)c(=O)n2c1oc1ccccc12`, with “inactive”. Then `Cc1ccccc1CC1(CO)CCCN(C(=O)c2cc(-c3ccccc3)no2)C1` (stereo unspecified), with “inactive”; and `CN1CCN(C(CNC(=O)c2ccccc2F)c2ccc3c(c2)OCO3)CC1` (stereo unspecified), with “inactive”.

For the molecule `COc1cccc(OC)c1C(=O)Nc1ccc(Cc2ccncc2)cc1`, the Potency entry is “inactive”. `Nc1ccn(CC(=O)N2CCN(c3ccccn3)CC2)c(=O)n1`: the Potency result was “inactive”. For the molecule `CSc1nc(-c2ccc(F)cc2)nc2c1Cc1c(CO)cnc(C)c1O2`, the Potency entry is “inactive”. In the case of `CCc1ccc(CNC(=O)c2ccc(CS(=O)c3ccc(Br)cc3)o2)cc1` (stereo unspecified), the Potency entry is “inactive”. On to `COc1ccc(-n2c(=O)c3c(c4cc(OC)ccc4n3C)n(Cc3cccc(C)c3)c2=O)cc1`, for which the Potency entry is “inactive”.

On to `COc1cc(C)ccc1OCCSc1nc2ccc(NC(=O)c3ccc(C)cc3)cc2s1`, for which the Potency result is “inactive”. Then `COc1ccc(CNC(=O)Cn2nnc(-c3ccc(S(C)(=O)=O)cc3)n2)cc1`, with “inactive”; and `O=C(NCc1ccco1)C1CCCN1S(=O)(=O)c1ccccc1C(F)(F)F` (stereo unspecified), with “inactive”; and `COC(=O)c1c(NC(=O)C(=O)N2CCCCC2)sc2c1CC(C)(C)OC2`, with “inactive”. For the molecule `c1cnc(N2CCN(c3ccc4ccccc4n3)CC2)nc1`, the Potency is 5.36 µM (active). Then `COc1cccc(-c2nn(-c3ccccc3)cc2/C=C(\C#N)C(=O)NCCCn2ccnc2)c1`, with “inactive”; and `CCCc1nc2ccccc2c(C(=O)OCC(=O)c2ccc3c(c2)NC(=O)CO3)c1CC`, with “inactive”; and `Cc1ccc(CNC(=O)CSc2nnc3c(n2)[nH]c2ccc(F)cc23)cc1`, with “inactive”. Then `CSc1ccc(NC(=O)/C=C/C(=O)O)cc1`, with “inactive”. In the case of `COc1cccc(C2Nc3cccc4cccc(c34)N2)c1`, the Potency was 26.9 µM (active). Then `COc1ccccc1-c1cc(C(F)(F)F)nc(S(=O)(=O)CCCC(=O)Nc2cc(C)ccc2O)n1`, with “inactive”. With `O=C(c1ccc(Cl)c([N+](=O)[O-])c1)N1CCN(c2ccccc2)CC1`, the Potency entry was “inactive”. For the molecule `COC(=O)c1cc(NC2c3ccccc3C(=O)N2c2ccc(Cl)cn2)cc(C(=O)OC)c1` (stereo unspecified), the Potency is 6.01 µM (active). For the molecule `Cc1ccc(-c2cc(C(=O)NCc3cn(C)nc3C)c3cc(Br)ccc3n2)cc1`, the Potency is 1.9 µM (active). Then `COc1cccc(C(=O)NC2(C(F)(F)F)C(=O)Nc3c2c(=O)[nH]c(=O)n3-c2ccc(C)cc2)c1` (stereo unspecified), with “inactive”. Turning to `Brc1ccccc1C1Nc2cccc3cccc(c23)N1`, the Potency result is “inactive”. Take `COc1ccc(C2=NC3(CCCCC3)N(CC(=O)Nc3ccc(C(C)C)cc3)C2=O)cc1`: the Potency result was “inactive”.

In the case of `CCC(=O)Nc1ccc(C(=O)Nc2cccc(OC)c2)cc1`, the Potency was 23.9 µM (active). Then `Cc1oc2c(c1C(=O)Nc1ccc(F)c(F)c1)C1=NCCN1C=N2`, with “inactive”; and `Nc1c(C(=O)c2cccs2)sc2nsc(SCCN3CCCCC3)c12`, with 5.36 µM (active); and `O=C(CC(c1cccs1)N1Cc2ccccc2C1=O)Nc1ccc(F)c(F)c1` (stereo unspecified), with “inactive”. As to `Cc1cccc(NC(=O)c2cc3c(C)nn(-c4ccccc4)c3s2)c1`, the Potency entry was “inactive”.

With `Cc1ccc(/C=N/NC(=O)C2=NNC(c3ccccc3)(c3ccccc3)C2)c(O)c1`, the Potency result is “inactive”. Then `O=C(/C=C/c1ccco1)NC(=S)Nc1ccccc1Br`, with “inactive”; and `O=C(CNC(=O)c1cccnc1)N/N=C/c1cccnc1`, with “inactive”.

Regarding `O=C1/C(=C\Nc2ccccc2)CCN1c1ncccn1`, the Potency was 23.9 µM (active). Then `Cc1ccccc1NC(=O)c1cc2c([nH]c1=O)CC(C)(C)CC2=O`, with “inactive”; and `COc1cc(NC(=O)CN(C)S(=O)(=O)c2ccc3nc(C)sc3c2)cc(OC)c1`, with “inactive”. Then `Cc1cc(NS(=O)(=O)c2ccc(NC(=O)c3ccccc3C)cc2)nc(C)n1`, with “inactive”; and `Cc1nn(-c2ccccc2)c(Cl)c1/C=C/C(=O)c1ccc(O)cc1`, with 12 µM (active).

Turning to `O=C(CN1CCCSc2ccccc21)N1CCN(S(=O)(=O)c2ccccc2)CC1`, the Potency result was “inactive”. Regarding `CCCCc1cc(=O)oc2c(C)c(OCC(=O)N3CCC(C(N)=O)CC3)ccc12`, the Potency result is “inactive”. `CN(C)c1ccc(C(CNS(=O)(=O)c2cc(F)ccc2F)N2CCOCC2)cc1` (stereo unspecified): the Potency entry is “inactive”. With `CCC1=NN2C(=N)/C(=C/c3cc(C)n(-c4ccccc4)c3C)C(=O)N=C2S1`, the Potency is 26.9 µM (active).
